Inconclusive results are not listed. A number with no mark means an inactive call. Active and inactive are the calls of the source. Calls follow the shape of the dose curve; as a rule, active = well fitted inhibition curve with a large enough effect; inconclusive = small, poorly fitted or top-dose-only effect, or effect the other way; inactive = flat fitted curve, though single readings scatter.
biological target: Menin (Homo sapiens) (UniProt O00255); test: Confirmation of Inhibitors Targeting the Menin-MLL Interaction in MLL Related Leukemias: Confirmation in an HTRF (commercial TR-FRET) Assay using His-tagged menin and biotin-labeled MLL peptide; details: His-menin / biotin-MLL peptide binding; series mostly up to 126 µM; activity change, negative = inhibition: at the top concentration
Sequence (O00255 whole entry, looked up): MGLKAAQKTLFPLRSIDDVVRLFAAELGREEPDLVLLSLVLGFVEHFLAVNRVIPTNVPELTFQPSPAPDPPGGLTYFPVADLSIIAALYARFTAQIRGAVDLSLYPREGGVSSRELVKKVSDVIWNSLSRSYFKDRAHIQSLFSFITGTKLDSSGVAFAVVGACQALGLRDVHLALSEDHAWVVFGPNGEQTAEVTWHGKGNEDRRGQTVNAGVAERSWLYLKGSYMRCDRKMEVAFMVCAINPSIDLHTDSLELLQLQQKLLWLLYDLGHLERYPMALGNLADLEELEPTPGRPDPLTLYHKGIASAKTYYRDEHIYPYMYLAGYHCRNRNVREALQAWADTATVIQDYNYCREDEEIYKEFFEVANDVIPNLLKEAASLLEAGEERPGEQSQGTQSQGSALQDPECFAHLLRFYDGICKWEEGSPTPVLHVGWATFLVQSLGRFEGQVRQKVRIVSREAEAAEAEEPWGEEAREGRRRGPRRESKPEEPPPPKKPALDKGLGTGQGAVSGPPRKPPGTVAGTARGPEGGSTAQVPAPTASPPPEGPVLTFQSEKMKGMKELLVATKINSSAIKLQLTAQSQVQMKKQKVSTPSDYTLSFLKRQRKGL
Procedure, shortened: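 Compounds were incubated 1 hr at ambient with a preformed His6-menin (200 nM)/biotinylated MLL-w.t. peptide (80 nM) complex in Tris pH 7.5 buffer; anti-His Eu-cryptate (3.5 nM) and SA-XL665 (10 nM) added, TR-FRET read after 1h.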
% is scaled to controls: 0 for no effect and ±100 for the full control effect; potency is read from the fitted curve at half-maximal effect.

| Compound | activity change, negative = inhibition | Potency |
| --- | --- | --- |
| CN(C)CCCOc1ccc2c(c1)Sc1ccccc1CC2=O | -10.1% |  |
| CC(c1ccncn1)N(C)Cc1nc(-c2ccc(C(F)(F)F)cc2)no1 (stereo not given) | 7.72% |  |
| CN(C)[C@H]1C(=O)C(C(=O)NCN2CCCC2)=C(O)[C@]2(O)C(=O)C3=C(O)c4c(O)cccc4[C@](C)(O)[C@H]3C[C@H]12 |  | 70.7 µM (active) |
| COC(=O)c1cc(CNC(=O)CCCSc2ccccc2)ccc1OC | 3.68% |  |
| O=C(CSc1nnc(-c2c[nH]c3ccccc23)o1)c1ccc(-c2ccccc2)cc1 | -14.1% |  |
| O=C(O)/C(=C\c1ccc(F)cc1)c1ccc(-c2ccccc2)cc1 | -11.4% |  |
| CCCn1c(=O)c(C(=O)Nc2ccccc2C(=O)OCC)c(O)c2ccccc21 | 2.41% [at 383 µM] |  |
| O=C(C1CCCN(Cc2cccc(Cl)c2)C1)N1CCCCC1 (stereo not given) | 1.08% |  |
| NC(=O)c1cc2ccccc2o/c1=N/NC(=O)c1cccc(F)c1 | 12.1% |  |
| Cc1cc(C)c2c(=O)cc(C(=O)NCc3ccccc3)oc2c1 | -13.4% [at 383 µM] |  |
| Cc1cc2cc(C(c3nnnn3CC3CCCO3)N3CCCc4ccccc43)c(=O)[nH]c2cc1C (stereo not given) | -8.66% |  |
| O=C1C(=O)c2ncccc2-c2cccnc21 | -3.61% |  |
| N=c1oc2ccccc2cc1-c1nc(-c2ccc(Cl)cc2)cs1 | -5.52% |  |
| CC(=O)Nc1ccc(-c2cc(-c3ccc(NC(C)=O)cc3)nc(-c3ccc(NC(C)=O)cc3)n2)cc1 |  | 79.4 µM (active) |
| Cc1nc(C)c(-c2ccc(SCc3ccccc3F)nn2)s1 | 2.1% |  |
| COc1ccc(OC)c(C(c2c(C)[nH][nH]c2=O)c2c(C)[nH][nH]c2=O)c1 | -8.58% [at 383 µM] |  |
| O=C1CCNc2c(Cl)cc(Cl)cc21 | 4.84% |  |
| CN[C@H]1[C@H](O)[C@@H](O[C@@H]2[C@H](O)[C@@H](O[C@H]3OC(CN)=CC[C@H]3N)[C@@H](N)C[C@H]2N)OC[C@@]1(C)O | -7.69% |  |

| Compound | activity change, negative = inhibition | Potency |
| --- | --- | --- |
| Oc1ccc(Nc2ncnc3c2oc2ccccc23)cc1 | -8.71% [at 383 µM] |  |
| COc1ccccc1/C=N/n1c(N)c(S(=O)(=O)c2cccs2)c2nc3ccccc3nc21 | -7.78% [at 383 µM] |  |
| COCCn1c(C)c(C)c2c(NCCc3ccccc3)ncnc21 | 5.34% |  |
| COc1ccc2nc(NC(=O)CSc3nnc(N)s3)sc2c1 | -7.53% |  |
| C[C@@H]1CN(C(=O)c2nc3ccc(Cl)cn3c2CNCC[C@@H]2C[C@@H]3C=C[C@H]2C3)C[C@H](C)O1 | -3.93% |  |
| CCOC(=O)N1CCN(Cc2nnc(-c3ccccc3C)o2)CC1 | 10.3% |  |
| Cc1nc(N2CCN(C)CC2)c2c3c(sc2n1)CCCC3 | 0.279% |  |
| O=C(CC(=O)c1ccccc1)Nc1cc(C(F)(F)F)ccc1Cl | -2.84% |  |
| CC(c1cc2ccccc2s1)N(O)C(N)=O (stereo not given) | 2.69% [at 383 µM] |  |
| C[C@H](NC(=O)c1cc2c(cn1)[nH]c1ccccc12)C(=O)O |  | 79.4 µM (active) |
| COc1cnc(-c2ccccn2)nc1N(C)c1ccccc1 | 4.38% |  |
| CCc1nnc(NC(=O)C2(C)COC(c3ccc(OC)cc3)OC2)s1 (stereo not given) | -0.226% |  |
| COC(=O)[C@H](C)NC(=O)c1cc2c(cn1)[nH]c1ccccc12 |  | 50.1 µM (active) |
| COc1ccc(-c2csc(NC(=S)NC(=O)/C=C/c3ccc(C(C)C)cc3)n2)cc1OC | -24.4% |  |
| COc1ccc(N(CC(=O)NC2CC3CCC2C3)S(=O)(=O)c2ccc(C)cc2)cc1OC (stereo not given) | 5.88% |  |
| O=C(CC(Sc1ccc(Br)cc1)C(=O)O)c1ccc(F)cc1 (stereo not given) | 3.77% [at 383 µM] |  |
| CCOC(=O)Cn1c2ccccc2n2nc(CCC(=O)O)c(=O)nc12 | -0.0741% |  |
